Test results published in PubChem BioAssay AID2289 (National Center for Advancing Translational Sciences (NCATS), 2010).
In all, about 340,000 compounds went through this assay and about 3,300 (0.97%) were called active. Another 9% or so got no clear call; they are omitted. The call rests on the fitted dose curve; in most records, active means well fitted inhibition curve with a large enough effect; inconclusive means small, poorly fitted or top-dose-only effect, or effect the other way; inactive means flat fitted curve, though single readings scatter. The list shows a part of the results.

Assay: qHTS Assay for Modulators of miRNAs and/or Inhibitors of miR-21; further: nearly all actives have a fitted effect of over 55% in size
Details: HeLa miR-21-FLuc reporter, luciferase luminescence, 48 h; actives lower the signal
Outline: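 HeLa cells stably expressing CMV-driven firefly luciferase with a downstream miR-21 binding sequence, endogenously expressing miR-21, were treated with titrations (up to about 40uM final) for 48 hours at 37 degree Celsius. Luciferase luminescence was read after lysis.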
Potency means the concentration at half of the fitted maximal effect.

Potency, active:
C=CCn1cccc(C(=O)Nc2ccc(N(C)C)cc2)c1=O 4.65 µM
Clc1cccc(-c2cc3nc4c(c(NCc5ccco5)n3n2)CCCC4)c1 2.93 µM
c1ccc(CSc2ccc(-c3cccs3)nn2)cc1 2.93 µM
Fc1cccc(CSc2ccc(-c3cccs3)nn2)c1 4.14 µM
Cc1cccc(CSc2ccc(-c3cccs3)nn2)c1 7.36 µM
c1ccc(CSc2ccc(-c3cccnc3)nn2)cc1 6.56 µM
CCOc1ccc(Nc2cc(C)c3ccccc3n2)cc1 18.5 µM
COc1ccc(Nc2nc(C)c3ccccc3n2)cc1 3.29 µM
COc1ccc(Nc2cc(C)c3ccccc3n2)cc1 5.85 µM
Cc1cc(Nc2ccccc2)nc2cc(O)ccc12 13.1 µM
COc1ccc(-n2nc([N+](=O)[O-])c(=NCc3ccc4c(c3)OCO4)n2O)cc1 1.65 µM
O=[N+]([O-])c1nn(-c2ccc3c(c2)OCCO3)n(O)c1=NCc1ccc(F)cc1 1.17 µM
Cc1ccc(CN=c2c([N+](=O)[O-])nn(-c3ccc4c(c3)OCCO4)n2O)cc1 1.31 µM
COc1ccc(-n2nc([N+](=O)[O-])c(=NCc3cccnc3)n2O)cc1 2.33 µM
CCOC(=O)c1sc(NC(=O)c2sccc2C)cc1C 0.369 µM
CCOC(=O)c1sc(NC(=O)C2CCC2)cc1C 4.65 µM
CCOC(=O)c1sc(NC(=O)c2ccccc2)cc1C 0.521 µM
COc1ccc2[nH]c(=O)c(CNc3ccccc3C)cc2c1 7.36 µM
O=C(N=Nc1c(O)n(Cc2ccccc2)c2ccccc12)c1ccc(O)cc1 6.56 µM
Cc1ccc(NC(=O)CSCc2ccc(F)cc2)cc1 6.56 µM
O=C(CSCc1ccccc1)Nc1cccc(F)c1 13.1 µM
O=C(CSCc1ccccc1)Nc1ccc(F)c(F)c1 14.7 µM
O=C(CSCc1c(F)cccc1F)Nc1ccccc1 5.85 µM
NC(=O)c1cccnc1Nc1cccc([N+](=O)[O-])c1 6.56 µM
Cc1ccc(NC(=O)c2cccc3cccnc23)cc1 3.69 µM
Cc1ccc(Nc2ncccc2C(N)=O)cc1 1.65 µM
O=C(NCCc1ccccc1F)c1cccc2cccnc12 3.29 µM
Cc1ccc(Nc2ncccc2C(N)=O)cc1[N+](=O)[O-] 3.29 µM
Cc1cc(Cl)ccc1Nc1ncccc1C(N)=O 2.07 µM
c1ccc(-c2ccc(-c3ccccn3)s2)nc1 0.736 µM
O=C(CCCc1ccccc1)c1ccccc1 2.07 µM
O=C1CCNc2ccc(-c3ccccc3)cc21 6.56 µM
O=C(O)c1cc(N/N=C/c2ccc(-c3ccccc3)cc2)ccc1Cl 0.233 µM
COc1ccccc1OCC(=O)Nc1ccc2c(c1)OCCO2 8.26 µM
CCOc1ccc(N=C/C=C/c2ccccc2)c(O)c1 3.29 µM
O=C(Cc1ccc(Cl)cc1)c1ccc(O)cc1 5.21 µM
COc1ccccc1CC(=O)NCc1csc(-c2cccs2)n1 6.56 µM
C/C(=N\Nc1ccc(Cl)c(C(=O)O)c1)c1cccc([N+](=O)[O-])c1 13.1 µM
O=C(N/N=C/C=C/c1ccccc1)c1ccccn1 5.85 µM
COc1ccc(C(C#N)N2N=C(c3ccccc3)CC2c2ccccc2)cc1OC (centres undefined) 10.4 µM
COc1ccc2nc(SCc3ccccc3)nc(C)c2c1 1.17 µM
CCn1c(=NC(=O)c2ccc3c(c2)OCCO3)sc2c(C)ccc(OC)c21 1.31 µM
COc1ccc(NC(=S)Nc2cc(C)ccn2)c(OC)c1 1.65 µM
O=c1c2ccccc2nc(-c2ccccc2)n1Cc1ccccc1 14.7 µM
CCn1c(NCc2ccc3c(c2)OCO3)nc2ccccc21 16.5 µM
O=c1[nH]c(COc2ccc(Br)cc2Cl)nc2ccccc12 2.61 µM
Cc1cc(C)c(C#N)c(SCc2cn3ccccc3n2)n1 18.5 µM
Cn1cc(C(=O)Nc2ccc3c(c2)CCC3)cn1 7.36 µM
C/C(=N\NC(=O)c1ccccc1)c1ccc(N2CCCCC2)cc1 6.56 µM
Cc1csc2nc(CSc3nc4ccccc4o3)c(Br)n12 4.65 µM
CCCOc1ccc(-c2nc(N3CCN(C)CC3)c3ccccc3n2)cc1 2.93 µM
COc1ccc(-c2nnc(-c3ccc(C)cc3)o2)cc1 2.07 µM
C=CCNc1nc(Nc2ccccc2F)nc(OCC)n1 5.85 µM
CC(/C=N/NC(=O)Cc1cccs1)=C\c1ccccc1 6.56 µM
Cn1c(N)c(C(=O)/C=C/c2ccccc2)c(=O)[nH]c1=O 5.85 µM
CC(C)(C)C(=O)c1cnc(Nc2ccccc2)s1 2.33 µM
O=C(c1ccc(F)cc1)c1ccc(N2CCCCC2)cc1 4.65 µM
CCCNc1ccc(C(=O)OCC)cc1[N+](=O)[O-] 16.5 µM
CNC(=O)/C(C#N)=C/c1ccc(-c2ccc(Cl)cc2)o1 4.14 µM
O=C(COc1ccccc1Cl)N1CCc2ccccc21 2.07 µM
C=CCSc1cc(C)nc2c(-c3ccccc3)cnn12 2.07 µM
Cc1ccsc1C(=O)NN=C1CCCCCC1 3.69 µM
Cc1ccc(SC[C@H](CC(C)C)N2CCN(C)CCC2=O)cc1 10.4 µM
Cc1cc(C)c(C#N)c(SCc2nnc(-c3ccccc3[N+](=O)[O-])o2)n1 3.69 µM
Nc1nc2sc3c(c2c(=O)s1)CCCC3 16.5 µM
O=C(Nc1ccccc1F)C(=O)Nc1cccc2ccccc12 3.29 µM
COc1cccc(COc2ccc3c(C)cc(=O)oc3c2)c1 2.07 µM
